Experimental data as given in ChEMBL document CHEMBL4513216, “Probing the Open Global Health Chemical Diversity Library for Multistage-Active Starting Points for Next-Generation Antimalarials” (ACS Infect Dis, 2020).
The whole screen tested about 69,000 compounds, of which about 8,600 (12%) showed an effect of 50% or more. Shown is part of a subset that was picked to be rich in strong results.

tested on: Plasmodium berghei; assay: Screen against P. berghei liver stage (PbLuc), transformed with Luciferase, at 10uM; format: functional, HepG2; conditions: tested at 10 uM

SMILES | INHIBITION [%]
Cc1ccc2cccc(C(=O)NCC3CCN(C(C)C)C3)c2n1 (stereo not given) | 50.1
Cc1ccc2c(C(=O)N(C)C)cc(-c3cnn(CCO)c3)nc2c1C | 31.15
Cn1ccc2cc(CC3COCCN(C(=O)c4cccnc4)C3)ccc21 (stereo not given) | 29.61
CCCS(=O)(=O)CC(=O)Nc1cc(CC(C)(C)C)n[nH]1 | -45.9
COC(=O)c1cc2c(OC)c(OC)c(OC)cc2[nH]1 | 32.2
CN(C)C(=O)CN1CCc2ncnc(NC3CCC3)c2CC1 | 72.9
O=C(c1ccc2c(c1)[nH]c(=O)n2C1CCCC1)N1CCC1 | 21.1
Cc1[nH]c2c(C)ccc(C)c2c1CC(=O)NCCCNc1cccnc1 | 36.7
CN(C)C(=O)c1cc(-c2cnc(N)nc2)nc2cc(F)ccc12 | 60.2
COc1cccc(-n2nnc(C(=O)N3CCCCCC3)c2C)c1 | 2.845
CC(C)Nc1cc(-c2c[nH]nc2C2CCN(C(=O)C3CCC3)C2)ccn1 (stereo not given) | 88.45
COCC(=O)NC(C)Cc1cccc(Br)c1 (stereo not given) | 14.7
CCn1cc(CN2C[C@@H]3CCCN3C[C@@H]2CCSC)cn1 | 24.4
CCn1cc(NC(=O)NCc2ccc(CO)c(F)c2)cn1 | -59.4
N#Cc1cccc(C(=O)N2CCC(Nc3cccnn3)CC2)c1 | 15.5
CC(CCNC(=O)NCCNc1cnccn1)c1ccccc1 (stereo not given) | -10.4
CC(CNC(=O)CCCc1ccccn1)c1ccsc1 (stereo not given) | 60.2
CCCNC(=O)Nc1cc2c(cc1SC)OCCO2 | 8.47
Cc1cc2n(n1)CC(CNCc1ccc(Oc3ccccc3)nc1)CN2 (stereo not given) | 21.55
CC(=O)c1cccc(CN2CCCC23CCN(c2ccccn2)CC3)c1 | 19.8
CN(C)C(=O)[C@@H]1CCO[C@@H]2CCN(Cc3ccc4c(c3)OCO4)C[C@@H]21 | 10.8
Cc1ccc(-c2cc(C(=O)N(C)Cc3noc4c3CCCC4)[nH]n2)o1 | 34.5

SMILES | INHIBITION [%]
COc1cc(CNCCn2cccn2)c2c(c1)CC(C)O2 (stereo not given) | 75.2
Cc1ccc(S(=O)(=O)N2C[C@H]3C[C@H](NC(=O)c4cc[nH]n4)[C@H]3C2)cc1 | 64.1
CC(C)c1ccc(OCCNC(=O)CN2CCN(C)CC2C)cc1 (stereo not given) | 32.7
CN(C)CCN(Cc1ccccc1)C(=O)C1=NNC(=O)CC1 | 18
Cn1cc2c(n1)C(CNCc1ccco1)OCC2 (stereo not given) | 15.4
Cc1cccc(C(=O)N2Cc3ccccc3C3(CCN(C)CC3)C2)n1 | 36.9
CC(=O)N(Cc1noc(C)n1)C1CCN(Cc2cc(C)on2)C1 (stereo not given) | -6.62
Cc1cc2n(n1)CC(CNCc1cc(C)on1)CN2 (stereo not given) | 26.8
Cc1ccsc1C(=O)N1C[C@@H]2CN(Cc3ccoc3)CCO[C@@H]2C1 | 2.27
CC(=O)c1cnc(N(C)Cc2cnc3ccccc3n2)nc1C | 62.7
CN1CCN(S(=O)(=O)c2ccc(C(=O)N3CC[C@@H](O)C3)cc2)CC1=O | 1.41
CN(C)S(=O)(=O)N1CC[C@]2(O)CCN(c3nc4ccccc4s3)C[C@@H]2C1 | 11.3
Fc1ccc(N2CCN(CCCc3cn[nH]c3)CC2)cc1 | 31.6
Cc1cc(N(C)Cc2snnc2C)nc(-c2cccnc2)n1 | -26.2
Cc1cccc(N2N=C(C(=O)NC(C)Cc3ccco3)CCC2=O)c1 (stereo not given) | 32
CCCNC(=O)Nc1ncc(-c2cccnc2)s1 | 15.5
CCc1nccn1C1CCCN(C(=O)COCC(F)(F)F)C1 (stereo not given) | 45.6
CCc1[nH]c2c(CNc3nccc(N)n3)cc(F)cc2c1C | 55.4
COC(=O)c1ccc(NC(C)c2ccc3c(c2)CCC(=O)N3)nn1 (stereo not given) | 19.7
c1cnc(N2CCC3(COCCN(CC4CC4)C3)C2)nc1 (stereo not given) | 46.1
CN1CCCC1CNC(=O)CCCOc1ccc(I)cc1 (stereo not given) | 18.625
O=S(=O)(NCC1CCN(CCN2CCOCC2)C1)c1ccccc1F (stereo not given) | 47.1

SMILES | INHIBITION [%]
N#Cc1cc(Cn2cnc(C3CCC3)cc2=O)ccc1F | 74.3
CC(C)c1nnc(NC(=O)C2CSCN2C(=O)C2CCC2)s1 (stereo not given) | 61.2
Cc1cc(C)n(Cc2cccc(C(=O)N(CCC#N)CCC#N)c2)n1 | 56
CC(C(=O)N1CCN(c2ccccc2)CC1)n1cc(Br)cn1 (stereo not given) | -35.4
Cc1cnn(CC2CCCN2C(=O)c2csc(C(C)C)n2)c1 (stereo not given) | 35.3
COc1ccc(CN2CC[C@@H]3[C@H]2CCC(=O)N3c2cnn(C)c2)cc1 | 61.9
Cc1nn(CCCNC(=O)C2CCN(S(C)(=O)=O)CC2)c(Cl)c1Cl | 14.8
CCc1cc(=O)[nH]c(-c2ccc(NC(C)CN3CCOCC3)nc2)n1 (stereo not given) | -33.9
CCc1ccc(CN2CCN(c3cccc(OC)c3)C(=O)C2)nc1 | -8.99
Cc1nc(CN2CCCN(C(=O)c3ccccn3)CC2)oc1C | 60.5
CC(C)COc1ccc(C2SCC(=O)Nc3c2c(=O)[nH]n3C(C)C)cc1 (stereo not given) | 52.4
Cc1nc(NCCN2CCCC2=O)cc(C2CN(C)CCO2)n1 (stereo not given) | -17.9
Cc1cccc2c(CCNC(=O)NCCC[S+](C)[O-])c[nH]c12 (stereo not given) | 51
COc1ccc(C(C)N2CCC(C(=O)N(C)C)CC2)cc1Cl (stereo not given) | 24.8
O=C(c1cccnc1)N1CCN(CC2CC2)c2ncccc2C1 | -18.4
CNC(=O)NC(=O)C(C)N(C)CCCc1cc(-c2ccccc2)no1 (stereo not given) | -14.18
CSc1ccc(C(=O)N2CC(=O)N(Cc3cccs3)CC(O)C2)cc1 (stereo not given) | 19.2
COCCN1CCCC1Cn1nc(C)cc1C (stereo not given) | 32.3
NC(=O)CC1CCN(c2cncc(OCc3ccccc3)n2)CC1 | 12.4
CCN(CC1CCCO1)C(=O)Nc1ccc(OC)c(C)c1 (stereo not given) | -79.7
Cn1cc(CN2CCc3c(COCC4CC4)cncc3C2)cn1 | 7.15
CC(C)NC(=O)NC[C@H]1OC[C@@H](NCc2cccs2)[C@@H]1O | -13.4

SMILES | INHIBITION [%]
N#Cc1ccc(N2CCCC3(CCC(=O)N3CC3CC3)CC2)nc1 (stereo not given) | 56.6
CCc1cnc(C)nc1N1CCN(C(N)=O)CC1 | 46.1
CCn1c(C)nnc1SCCNc1nc(C)nc2c1cnn2C | 26.7
CCOC(=O)CNC(=O)Cn1c(-c2ccoc2)nc(C)c1C | 8.52
CS(=O)(=O)c1nnc(NC(=O)CCc2cc(F)ccc2F)[nH]1 | 43.7
Cc1nc(C2CCCN2C(=O)CCn2cncn2)no1 (stereo not given) | -85
CC(C)c1cc(O)nc(C2CCCN2C(=O)C2CC2)n1 (stereo not given) | -9.32
CCn1cc2c(n1)CN(Cc1ccc(F)cc1)CC2COCC1CC1 (stereo not given) | 70.7
Cc1nc2ccc(S(=O)(=O)Nc3c(C)nn(CC(=O)O)c3C)cc2s1 | 34.7
Cc1ccc(N2CCOC(C)(C(=O)N(C)C)C2)nn1 (stereo not given) | 18.3
CN(C)CCO[C@H]1CN(Cc2cccc(C#N)c2)[C@@H]2COC[C@H]12 | -46.9
CN(C)C(=O)N1CC2(CCNCC2)c2cc(F)ccc21 | -15.5
Cc1cc(C)nc(Nc2cccc(C3CCCN(C(C)C)C3)n2)n1 (stereo not given) | -21.4
O=C(O)c1ccc(C2CCCN(C(=O)c3ccc[nH]3)C2)cc1 (stereo not given) | 36.8
CCN1CCCC(O)(CN(C)Cc2ccccc2F)C1 (stereo not given) | 8.46
CN1CCCC(CNS(=O)(=O)N2CCc3ccccc3C2)C1 (stereo not given) | 57.8
O=C(CCC(=O)N1CCNC(=O)C1c1cccc(F)c1)NC1CCCC1 (stereo not given) | 55.5
CNc1nc(CNC(=O)Nc2cccc(Cl)c2OC)cs1 | 3.263
CNC(=O)c1sccc1S(=O)(=O)NC | 46.6
Cc1cc(C(=O)N2CCn3cc(CN4CCOCC4)nc3C2)no1 | 68.4
O=C([C@@H]1CC[C@@H]2[C@@H](CCN2CCOCc2ccccc2)O1)N1CCCC1 | 32.1
CC(=O)N1CCN(CCCOc2ccccc2F)CC(C(N)=O)C1 (stereo not given) | 46

SMILES | INHIBITION [%]
CCSCCC(=O)NS(=O)(=O)c1ccc2c(c1)OCCO2 | 41.9
O=C(NCc1ccon1)Nc1cc(F)ccc1N1CCCCC1 | 28.8
Cc1cc(-c2ccc(C(=O)O)cc2)nc(C2CCN(C(C)C)CC2)n1 | 2.71
Cn1cc(CN2C[C@@H]3COC[C@H](C(=O)Nc4cccnc4)[C@@H]3C2)cn1 | 0.542
CCNC(=O)C1(Cc2cc(-c3ccc(C)cc3)no2)CCCN(C)C1 (stereo not given) | 23
NC(=O)C1(CCCc2ccncc2)CCCN1 (stereo not given) | 1.5
Cc1nnc(NC(=O)C2CSCN2C(=O)C2CCCC2)s1 (stereo not given) | 25.4
Cc1occc1CNC(=O)NCCN(C)C1CCCC1 | 16.8
CC(C)N1CCC(Nc2ccn(CCC#N)n2)C1=O (stereo not given) | 63.3
CN(Cc1ccncn1)c1nccc(CCC(F)(F)F)n1 | 59.3
O=C(C1CCC2(CCN(CC3CC3)CC2)O1)N1CCCC1 (stereo not given) | 1.34
COC(=O)c1cc(C(=O)N2CCC(C)CC2)n(-c2ccccc2)n1 | 22.265
O=C(c1ccnc(N2CCOC(C(F)(F)F)C2)c1)N1CCOCC1 (stereo not given) | 12.7
CNS(=O)(=O)c1ccsc1C(=O)OC | 37.6
Fc1ccccc1CN1CCC(c2noc(-c3ccccn3)n2)CC1 | -23.4
CCN1C(=O)CCC12CCC(NC(=O)NCc1cccnc1)CC2 (stereo not given) | 25.8
CC1(C)CC1(C(=O)N1CC(c2cccnc2)C1)c1ccc(F)cc1 (stereo not given) | 21.2
CC(C)Nc1nc(N2CCCC2)nc2c1CCN(S(C)(=O)=O)CC2 | 35.2
Cc1cc(O)n(-c2ccc3nnc(C)n3n2)n1 | 6.83
COc1ccnc(NC(=O)CSCc2cccnc2)c1 | 36.9
CCC(O)Cn1nc(-c2ccc(C(=O)O)cc2)cc1-c1cccc(F)c1 (stereo not given) | 19.75
CC(=O)N1CCOC(c2nc(N(C)C)ncc2-c2cccc(F)c2)C1 (stereo not given) | 9.93
